Consider 20 molecules from PubChem BioAssay.

Test [1] has as its target Nuclear receptor coactivator 3 (Homo sapiens) (UniProt Q9Y6Q9). Nature of the test: SRC3 coactivator transcriptional activity inhibitors, confirmation, cell-based, luminescence, quadruplicate (AID 588792;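 active = mean inhibition over 43.08%, the solvent-only control mean plus 3 SD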;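 note: 0% = DMSO treated cells and 100% = gossypol at 36 µM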). Conditions: HEK293 GAL4-SRC3 luciferase reporter, at 3.6 µM, stronger effect = higher value.
In test [2] the test system is transactivating tegument protein VP16 (Human herpesvirus 1), Gal4-VP16 luciferase reporter. Nature of the test: VP16 transactivation inhibitors, counter-screen for SRC3 inhibitor project, cell-based, luminescence, high throughput (AID 588794). Conditions: mammalian cells, VP16-driven luciferase reporter luminescence; at 3.6 µM; stronger effect = higher value.
Test [3] concerns the target Nuclear receptor coactivator 1 (Homo sapiens) (UniProt Q15788). Nature of the test: SRC1 coactivator transcriptional activity inhibitors, confirmation, cell-based, luminescence, quadruplicate (AID 588820;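 active = mean inhibition above 46.68%, the untreated control wells mean plus 3 SD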;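 note: 0% = DMSO wells and 100% = gossypol 36 µM treated wells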). The note with it: HEK293 GAL4-SRC1 luciferase reporter, at 3.6 µM, stronger effect = higher value. (In general: In a reporter assay the amount or activity of a reporter protein is the signal.)

Test [4] in a line: VP16 transactivation inhibitors, counter-screen for SRC1 inhibitor project, cell-based, luminescence, high throughput (AID 588824; in the data active = inhibition above about 25%). Conditions: cell-based VP16 transactivation luciferase luminescence; at 3.6 µM; stronger effect = higher value. Background: A counterscreen serves to expose hits that act by an unwanted route or on another target.
Test [5] can be described thus: StAR promoter reporter inhibitors, counter-screen for LRH-1 inverse agonist project, cell-based, luminescence, high throughput (AID 651611; in the data active = inhibition above about 28%). The note with it: StAR promoter luciferase reporter counterscreen, at 3.6 µM, stronger effect = higher value.
In test [6] the target is Nuclear receptor subfamily 5 group A member 2 (Homo sapiens) (UniProt O00482). Description: LRH-1 (NR5A2) inverse agonists, retest, confirmation, cell-based, luminescence (AID 651613; in the data active = inhibition above about 42%;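 note: HEK293T cells co-transfected with LRH-1 and StAR promoter luciferase reporter; 0% = vehicle wells and 100% = parental cells lacking receptor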). Conditions: cell-based LRH-1 luciferase reporter, inverse agonism; at 3.6 µM; stronger effect = higher value.
Chain of Nuclear receptor subfamily 5 group A member 2 (Homo sapiens) (O00482 whole entry, looked up): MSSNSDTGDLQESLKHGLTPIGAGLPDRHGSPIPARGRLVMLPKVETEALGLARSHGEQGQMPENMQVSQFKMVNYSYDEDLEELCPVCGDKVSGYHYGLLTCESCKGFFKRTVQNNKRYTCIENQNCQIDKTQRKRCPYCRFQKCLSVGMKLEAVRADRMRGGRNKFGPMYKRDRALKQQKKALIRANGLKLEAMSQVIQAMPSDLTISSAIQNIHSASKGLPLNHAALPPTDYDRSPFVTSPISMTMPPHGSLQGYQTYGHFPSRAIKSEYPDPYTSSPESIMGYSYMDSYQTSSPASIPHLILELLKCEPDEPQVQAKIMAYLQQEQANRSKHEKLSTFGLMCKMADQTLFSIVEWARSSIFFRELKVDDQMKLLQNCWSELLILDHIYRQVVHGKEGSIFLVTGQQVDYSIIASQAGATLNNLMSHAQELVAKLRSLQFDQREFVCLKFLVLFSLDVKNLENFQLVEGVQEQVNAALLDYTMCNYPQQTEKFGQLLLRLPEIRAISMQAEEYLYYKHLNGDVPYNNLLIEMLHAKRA
Test [7] addresses Steroidogenic factor 1 (Homo sapiens) (UniProt Q13285). Nature of the test: SF1 (NR5A1) inverse agonists, counter-screen for LRH-1 inverse agonist project, cell-based, luminescence, high throughput (AID 651614; in the data active = inhibition above about 44%;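 note: cells cotransfected with StAR promoter reporter and SF1 expression vector; 0% = vehicle on cells with receptor and 100% = vehicle on cells lacking receptor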). Conditions: cell-based SF1 luciferase reporter, at 3.6 µM, stronger effect = higher value.
The nature of test [8]: VP16 transactivation reporter inhibitors, counter-screen for LRH-1 inverse agonist project, cell-based, luminescence, high throughput (AID 651615; in the data active = inhibition above about 33%). Conditions: Gal4-VP16 luciferase reporter cells, at 3.6 µM, stronger effect = higher value.
In test [9] the target is Photoreceptor-specific nuclear receptor (Homo sapiens) (UniProt Q9Y5X4). Description: NR2E3 agonist confirmation in cells, cell-based, luminescence, CHO-S two-hybrid (AID 624378;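 active = average inhibition above a cutoff equal to the mean inhibition of all tested compounds plus one SD, cut at about 70% in these data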;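 note: 0% = DMSO in NR2E3 cells and 100% = DMSO in cells lacking NR2E3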). The note with it: CHO-S mammalian two-hybrid NR2E3-NCOR, luciferase luminescence; at 3.98 µM; stronger effect = higher value.
Chain of Photoreceptor-specific nuclear receptor (Homo sapiens) (Q9Y5X4 whole entry, looked up, the tested form may be a part): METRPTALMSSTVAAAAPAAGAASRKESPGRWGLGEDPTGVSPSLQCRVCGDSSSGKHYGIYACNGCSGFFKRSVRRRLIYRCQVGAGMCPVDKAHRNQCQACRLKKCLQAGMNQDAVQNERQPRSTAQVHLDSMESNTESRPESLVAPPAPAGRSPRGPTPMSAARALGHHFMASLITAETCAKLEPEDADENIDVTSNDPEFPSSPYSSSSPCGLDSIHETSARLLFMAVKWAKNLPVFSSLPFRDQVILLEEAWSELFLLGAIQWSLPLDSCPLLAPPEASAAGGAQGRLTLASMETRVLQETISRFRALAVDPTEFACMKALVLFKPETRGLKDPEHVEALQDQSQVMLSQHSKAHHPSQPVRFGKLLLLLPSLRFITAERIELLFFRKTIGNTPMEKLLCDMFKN
A short description of test [10]: GAL4-VP16 reporter modulators, confirmation, counter-screen for NR2E3 agonist project, cell-based, luminescence, CHO-S, high throughput (AID 624379;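 active = mean inhibition above a cutoff equal to the average over all tested compounds plus one standard deviation, cut at about 70% in these data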;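 note: 0% = DMSO with VP16-transfected cells and 100% = DMSO with cells lacking VP16; higher means less reporter light so more repression of VP16 activity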). Conditions: CHO-S GAL4-VP16 luciferase reporter, at 3.98 µM, stronger effect = higher value.

Molecules are shown by their SMILES. A number with no mark means an inactive call. The list shows a part of the results. Activity calls are given as the source filed them. Cut-off read from the data, not from the text of the source, unless noted: active = inhibition above about 30%; inactive = the rest.

Chain of Nuclear receptor coactivator 1 (Homo sapiens) (Q15788 whole entry, looked up, the tested form may be a part): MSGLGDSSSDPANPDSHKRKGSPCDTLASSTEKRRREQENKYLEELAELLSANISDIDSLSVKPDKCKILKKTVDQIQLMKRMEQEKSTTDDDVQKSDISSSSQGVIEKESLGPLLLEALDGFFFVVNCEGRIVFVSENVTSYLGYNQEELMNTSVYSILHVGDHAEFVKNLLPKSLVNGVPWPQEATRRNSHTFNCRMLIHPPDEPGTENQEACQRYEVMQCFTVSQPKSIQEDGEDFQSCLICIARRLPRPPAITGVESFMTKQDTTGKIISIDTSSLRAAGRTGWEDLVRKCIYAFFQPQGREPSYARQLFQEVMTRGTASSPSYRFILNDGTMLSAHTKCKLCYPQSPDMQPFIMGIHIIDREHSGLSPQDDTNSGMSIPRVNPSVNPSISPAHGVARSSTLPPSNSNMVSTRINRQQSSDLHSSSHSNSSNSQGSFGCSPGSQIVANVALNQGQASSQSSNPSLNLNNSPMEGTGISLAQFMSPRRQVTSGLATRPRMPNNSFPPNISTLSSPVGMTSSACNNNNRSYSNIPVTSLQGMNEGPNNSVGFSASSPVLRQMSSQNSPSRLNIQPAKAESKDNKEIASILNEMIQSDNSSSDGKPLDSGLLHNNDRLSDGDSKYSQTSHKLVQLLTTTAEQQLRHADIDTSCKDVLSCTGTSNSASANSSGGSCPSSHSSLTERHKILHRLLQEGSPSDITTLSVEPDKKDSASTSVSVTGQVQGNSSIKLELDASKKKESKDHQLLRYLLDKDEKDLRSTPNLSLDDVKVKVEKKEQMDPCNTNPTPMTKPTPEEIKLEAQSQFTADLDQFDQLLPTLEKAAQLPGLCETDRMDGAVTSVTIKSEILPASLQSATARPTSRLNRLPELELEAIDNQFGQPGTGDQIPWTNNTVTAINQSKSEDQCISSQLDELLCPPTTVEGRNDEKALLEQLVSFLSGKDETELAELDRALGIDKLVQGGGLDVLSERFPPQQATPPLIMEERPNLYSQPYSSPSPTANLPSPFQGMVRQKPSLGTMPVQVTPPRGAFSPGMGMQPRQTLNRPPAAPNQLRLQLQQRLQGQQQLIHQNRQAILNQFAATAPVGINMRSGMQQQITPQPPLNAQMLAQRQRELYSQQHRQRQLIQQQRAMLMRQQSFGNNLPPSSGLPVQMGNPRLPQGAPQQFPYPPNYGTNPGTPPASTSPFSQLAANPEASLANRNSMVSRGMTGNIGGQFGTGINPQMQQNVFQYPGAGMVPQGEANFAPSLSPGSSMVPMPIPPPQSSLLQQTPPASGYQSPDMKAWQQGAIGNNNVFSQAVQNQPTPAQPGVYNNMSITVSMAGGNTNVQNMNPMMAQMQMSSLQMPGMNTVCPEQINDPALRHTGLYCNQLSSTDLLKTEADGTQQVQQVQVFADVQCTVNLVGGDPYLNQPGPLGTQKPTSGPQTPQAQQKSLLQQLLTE
Chain of Nuclear receptor coactivator 3 (Homo sapiens) (Q9Y6Q9 whole entry, looked up, the tested form may be a part): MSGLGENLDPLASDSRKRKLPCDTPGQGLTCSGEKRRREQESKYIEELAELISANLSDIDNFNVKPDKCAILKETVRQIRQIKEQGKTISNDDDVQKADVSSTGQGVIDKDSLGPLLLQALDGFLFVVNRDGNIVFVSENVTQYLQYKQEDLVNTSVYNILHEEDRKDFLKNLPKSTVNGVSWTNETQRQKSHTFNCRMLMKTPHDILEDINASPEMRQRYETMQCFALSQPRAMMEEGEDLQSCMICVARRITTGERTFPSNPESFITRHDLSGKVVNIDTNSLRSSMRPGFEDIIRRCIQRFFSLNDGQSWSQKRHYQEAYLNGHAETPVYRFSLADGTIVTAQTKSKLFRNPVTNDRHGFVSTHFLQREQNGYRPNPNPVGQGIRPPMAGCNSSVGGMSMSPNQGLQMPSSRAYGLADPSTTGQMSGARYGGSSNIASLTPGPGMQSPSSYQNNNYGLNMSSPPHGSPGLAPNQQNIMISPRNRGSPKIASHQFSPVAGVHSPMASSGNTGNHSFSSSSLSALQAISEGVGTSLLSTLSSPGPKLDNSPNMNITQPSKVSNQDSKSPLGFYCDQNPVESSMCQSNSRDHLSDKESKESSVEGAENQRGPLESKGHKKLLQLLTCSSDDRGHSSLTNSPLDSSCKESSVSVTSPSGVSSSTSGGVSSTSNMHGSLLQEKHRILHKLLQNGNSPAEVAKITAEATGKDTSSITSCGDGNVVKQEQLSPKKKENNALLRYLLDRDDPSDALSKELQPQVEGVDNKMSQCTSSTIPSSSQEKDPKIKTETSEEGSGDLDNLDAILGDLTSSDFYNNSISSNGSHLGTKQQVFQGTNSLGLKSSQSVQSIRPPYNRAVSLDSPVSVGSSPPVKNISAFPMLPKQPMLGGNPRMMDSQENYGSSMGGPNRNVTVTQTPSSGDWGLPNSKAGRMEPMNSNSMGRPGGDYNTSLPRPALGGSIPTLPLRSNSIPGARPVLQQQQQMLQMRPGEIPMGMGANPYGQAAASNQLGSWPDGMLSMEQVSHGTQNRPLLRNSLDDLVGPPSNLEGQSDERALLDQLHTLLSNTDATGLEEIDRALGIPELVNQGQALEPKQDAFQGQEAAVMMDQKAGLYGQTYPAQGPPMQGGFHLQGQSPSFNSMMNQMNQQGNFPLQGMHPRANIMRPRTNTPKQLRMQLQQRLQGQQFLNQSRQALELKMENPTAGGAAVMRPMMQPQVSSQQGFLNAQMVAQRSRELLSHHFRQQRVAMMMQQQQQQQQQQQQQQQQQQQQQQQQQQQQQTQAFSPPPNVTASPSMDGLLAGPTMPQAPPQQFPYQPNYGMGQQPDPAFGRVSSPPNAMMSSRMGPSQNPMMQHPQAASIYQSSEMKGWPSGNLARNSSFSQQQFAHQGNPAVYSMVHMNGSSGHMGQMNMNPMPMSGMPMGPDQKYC
Chain of Steroidogenic factor 1 (Homo sapiens) (Q13285 whole entry, looked up, the tested form may be a part): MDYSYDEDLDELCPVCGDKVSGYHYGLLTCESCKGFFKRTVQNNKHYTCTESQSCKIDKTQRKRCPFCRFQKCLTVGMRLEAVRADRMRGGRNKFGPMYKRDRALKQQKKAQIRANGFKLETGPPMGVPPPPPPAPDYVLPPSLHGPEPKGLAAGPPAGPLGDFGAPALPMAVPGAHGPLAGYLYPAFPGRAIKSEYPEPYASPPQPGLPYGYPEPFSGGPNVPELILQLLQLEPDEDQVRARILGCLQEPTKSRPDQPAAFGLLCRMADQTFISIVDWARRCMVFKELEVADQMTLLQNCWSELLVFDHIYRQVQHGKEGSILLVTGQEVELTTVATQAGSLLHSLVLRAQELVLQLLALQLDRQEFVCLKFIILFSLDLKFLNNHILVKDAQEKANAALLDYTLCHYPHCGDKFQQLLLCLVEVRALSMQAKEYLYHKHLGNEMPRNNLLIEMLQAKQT

By inhibition is commonly meant the change of the read-out against control, counted positive when it falls. On to `O=c1[nH]c(=O)n(CCC2=CCCCC2)c(O)c1C=NC1CCN(Cc2ccccc2)CC1`, for which the inhibition is -0.53% in [1] and 36.4% (active) in test [2].

`CC(=O)c1c(C)n(C2CCCCC2)c2ccc(O)cc12`: the inhibition in [1] was 81.2% (active); in test [2], 58.5% (active); in [3], 68.4% (active); in [4], 60.2% (active).

On to `O=c1[nH]c2ccccc2n1C1CCN(C(c2ccnc3ccccc23)c2nnnn2-c2ccc3c(c2)OCCO3)CC1` (centres undefined), for which the inhibition is 8.29% in [1], 6.76% in [2], -26.3% in test [3] and 8.7% in test [4].

Take `O=c1[nH]c2ccccc2n1C1CCN(C(c2cc3ccccc3o2)c2nnnn2Cc2ccccc2)CC1` (centres undefined): the inhibition in test [1] is 59.9% (active); in [2], 9.7%; in test [3] it was -16%; in test [4] it was 11.7%.

For the molecule `COc1cccc(C(c2nnnn2-c2ccc3c(c2)OCCO3)N2CCC(n3c(=O)[nH]c4ccccc43)CC2)c1OC` (centres undefined), the inhibition in test [1] is 26.6%; in [2] it was 35.9% (active); in test [3], -22.4%; in [4] it was 24.7%.

As for `O=c1[nH]c2ccccc2n1C1CCN(C(c2nnnn2-c2ccc3c(c2)OCCO3)C2CC2)CC1` (centres undefined), the inhibition is 25.1% in [1], 23.5% in [2], -8.7% in test [3] and 22% in [4].

With `C[C@H]1CCC/C=C/C2C[C@H](O)CC2[C@H](O)/C=C/C(=O)O1` (some centres undefined), the inhibition in test [1] is 69.2% (active); in [2], 80.2% (active).

For `CCCNC(=O)N1[C@H]2CC[C@@H]1C(C(=O)OC)=C(c1ccc(OC(F)(F)F)cc1)C2`, the figures for the inhibition in test [1] and in test [2] were 14.2% and -7.81%, respectively.

`O=C(CSC1c2ccccc2-c2ccccc21)N/N=C/c1ccccc1O`: the inhibition in test [1] is 17.4%; in test [2] it was 21.9%; in test [3], 13.8%; in [4] it was 18%.

As for `O=c1[nH]c2ccccc2n1C1CCN(C(c2cccs2)c2nnnn2Cc2ccccc2)CC1` (centres undefined), the inhibition was 32.3% in [1], 36.7% (active) in test [2], 0.46% in [3] and 32.5% (active) in [4].

Take `O=c1[nH]c2ccccc2n1C1CCN(C(CCc2ccccc2)c2nnnn2C2CCCCC2)CC1` (centres undefined): the inhibition is 11.8% in [1], 12.5% in test [2], 2.31% in test [3] and -5.85% in test [4].

For the molecule `CCN(CCCl)c1cc(CN(C)C)cc(NC(=O)c2ccc(C(=O)Nc3cc(CN(C)C)cc(N(CC)CCCl)c3)cc2)c1`, the figures for the inhibition in [1] and in test [2] were 94.8% (active) and 92% (active), respectively.

For the molecule `Cc1c(C(=O)N2CCC3(CC2)OCCO3)sc2ncnc(N3CCN(c4ccccn4)CC3)c12`, the inhibition is -7.87% in [1] and -13.2% in test [2].

Consider `C[C@@H]1O[C@@H](O[C@H]2C[C@@H](O)[C@]3(CO)[C@@H]4C(CC[C@]3(O)C2)[C@@]2(O)CC[C@H](C3COC(=O)C3)[C@@]2(C)C[C@H]4O)[C@H](O)[C@H](O)[C@H]1O` (some centres undefined), for which the inhibition in [1] is 87.8% (active); in [2], 47.1% (active); in test [3], 5.8%; in [4], 54.1% (active); in test [5], 92% (active); in test [6], 100% (active). The inhibition in test [7] was 85.2% (active); in [8] it was 56.4% (active).

On to `Cc1ccc(C[n+]2c(-c3ccc(C)cc3)cc(-c3ccc(C)cc3)cc2-c2ccc(C)cc2)cc1`, for which the inhibition is 91.3% (active) in test [1], 87.9% (active) in test [2], 44.1% in test [3] and 84.7% (active) in test [4].

For `Cc1ccccc1-[n+]1c(-c2ccccc2)cc(-c2ccccc2)cc1-c1ccccc1`, the inhibition in test [1] is 69.8% (active); in [2], 86% (active); in test [3] it was 71.6% (active); in [4], 84.6% (active); in test [5] it was 83.2% (active); in test [6] it was 109% (active). The inhibition in test [7] is 95.3% (active); in test [8], 94.7% (active).

For `Cc1[nH]nc2ccc(-c3cncc(OC[C@@H](N)Cc4c[nH]c5ccccc45)c3)cc12`, the inhibition was 98.5% (active) in [1], 97.1% (active) in test [2], 93.5% (active) in test [3] and 97.3% (active) in test [4].

As for `CC[C@@H](O)C[C@H]1CCC[C@@]2(C[C@@H]3OC(=O)/C=C/[C@@](C)(O)[C@@H](O)[C@H](C)[C@@H](O)[C@H](OC4CCC(N(C)C)C(C)O4)[C@@H](O)[C@](C)(O)CCCCC/C=C/[C@@H]4CC(C)(C)O[C@@]4(O)C[C@H](O2)[C@H]3C)O1` (some centres undefined), the inhibition in test [1] was 76.5% (active); in test [2], 85.9% (active); in test [3], 62.5% (active); in test [4], 85% (active); in test [5] it was 79.8% (active); in test [6], 105% (active). Further, the inhibition in test [7] was 94% (active); in [8], 87.9% (active).

Take `Cc1c2ccncc2c(C)c2c1[nH]c1ccccc12`: the inhibition was 24% in test [1], 45.9% (active) in test [2], 25.6% in test [3] and 42.1% (active) in test [4].

For `O=c1[nH]c2ccccc2n1C1CCN(C(c2ccccc2)c2nnnn2Cc2ccccc2)CC1` (centres undefined), the inhibition in test [1] was 64.1% (active); in test [2], 16.8%; in test [3], -21.5%; in test [4], 15.1%; in test [9], 30.7%; in [10] it was 4.07%.
